Measurements published in ChEMBL document CHEMBL4808148, “HDAC6 screening dataset using tau-based substrate in an enzymatic assay yields selective inhibitors and activators” (2021).
Screen size: about 5,600 compounds; about 390 (7%) showed an effect of 50% or more. The entries come from a sample that favours strong results as a whole.

Experiments:
[1] = target: T1, Protein deacetylase HDAC6 (Homo sapiens) (UniProt Q9UBN7); details: at 10 µM
T1 sequence (whole entry): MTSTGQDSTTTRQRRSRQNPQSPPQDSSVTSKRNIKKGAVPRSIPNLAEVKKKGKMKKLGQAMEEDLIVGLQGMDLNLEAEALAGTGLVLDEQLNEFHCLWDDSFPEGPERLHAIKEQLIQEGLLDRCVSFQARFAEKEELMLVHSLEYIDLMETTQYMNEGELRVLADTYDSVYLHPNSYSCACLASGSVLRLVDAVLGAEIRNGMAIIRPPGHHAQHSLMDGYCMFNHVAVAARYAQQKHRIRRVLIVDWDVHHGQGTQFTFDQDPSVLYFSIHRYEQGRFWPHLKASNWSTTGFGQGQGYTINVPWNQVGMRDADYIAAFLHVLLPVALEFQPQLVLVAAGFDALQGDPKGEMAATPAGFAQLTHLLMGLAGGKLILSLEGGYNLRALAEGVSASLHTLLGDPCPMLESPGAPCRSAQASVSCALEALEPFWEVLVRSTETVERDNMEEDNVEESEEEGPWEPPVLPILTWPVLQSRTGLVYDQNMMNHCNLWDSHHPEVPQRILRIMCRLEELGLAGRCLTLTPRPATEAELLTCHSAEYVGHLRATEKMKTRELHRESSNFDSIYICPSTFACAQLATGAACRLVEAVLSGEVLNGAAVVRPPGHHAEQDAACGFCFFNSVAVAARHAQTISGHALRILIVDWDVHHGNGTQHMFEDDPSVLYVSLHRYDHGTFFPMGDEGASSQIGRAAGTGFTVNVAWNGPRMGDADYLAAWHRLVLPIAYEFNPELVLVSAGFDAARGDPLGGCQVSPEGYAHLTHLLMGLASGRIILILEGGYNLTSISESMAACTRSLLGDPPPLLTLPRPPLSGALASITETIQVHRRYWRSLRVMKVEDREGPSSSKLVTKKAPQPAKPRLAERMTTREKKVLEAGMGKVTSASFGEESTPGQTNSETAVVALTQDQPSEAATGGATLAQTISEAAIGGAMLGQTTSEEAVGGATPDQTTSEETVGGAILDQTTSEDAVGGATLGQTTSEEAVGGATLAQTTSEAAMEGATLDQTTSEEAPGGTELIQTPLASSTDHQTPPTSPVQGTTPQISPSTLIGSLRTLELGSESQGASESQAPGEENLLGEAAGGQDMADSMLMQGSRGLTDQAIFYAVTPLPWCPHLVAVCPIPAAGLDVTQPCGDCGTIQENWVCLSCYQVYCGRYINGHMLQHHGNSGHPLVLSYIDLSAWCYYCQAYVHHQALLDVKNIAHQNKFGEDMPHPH

[2] = target: Protein deacetylase HDAC6 (Homo sapiens) (UniProt Q9UBN7); details: at 10 µM; remark: listed apart in the source

Row | Compound | inhibition [1] | inhibition [2]
1 | CCCCCCCCCC(=O)OCCN1CCN(CCCN2c3ccccc3Sc3ccc(C(F)(F)F)cc32)CC1 | 1.38% | 
2 | CCCC[C@H](NC(C)=O)C(=O)N[C@H]1CC(=O)NCCCC[C@@H](C(=O)O)NC(=O)[C@H](Cc2c[nH]c3ccccc23)NC(=O)[C@H](CCCNC(=N)N)NC(=O)[C@@H](Cc2ccccc2)NC(=O)[C@H](Cc2c[nH]cn2)NC1=O | 38.5% | 
3 | CC(=O)OC[C@H]1O[C@@](COC(C)=O)(O[C@H]2O[C@H](COC(C)=O)[C@@H](OC(C)=O)[C@H](OC(C)=O)[C@H]2OC(C)=O)[C@@H](OC(C)=O)[C@@H]1OC(C)=O | 102% | 
4 | Nc1nc(=O)c2sc(=O)n([C@@H]3O[C@H](CO)[C@@H](O)[C@H]3O)c2[nH]1 | 7.72% | 
5 | O=C1NC(=O)c2c1c1c3ccccc3n3c1c1c2c2ccccc2n1C1CCC3O1 | 1.84% | 
6 | CN1C(=O)N(c2ccc(C#N)c(C(F)(F)F)c2)C(=O)[C@@]1(CO)c1ccccc1 | 16.8% | 
7 | COc1cc(OC)nc(O[C@H](C(=O)O)C(OC)(c2ccccc2)c2ccccc2)n1 | -2.76% | 
8 | O=C(Nc1ccccc1C(=O)Nc1ccc(CCO)cc1)c1ccc([N+](=O)[O-])cc1 | 78.3% | 
9 | CCc1noc(C)c1-c1[nH]c2ccccc2c1C(O)CN(C)C (stereo not drawn) | 3.93% | 
10 | CCOC(=O)c1ccc(N(C)c2csc(-c3ccccc3)n2)cc1 | 30.7% | 
11 | N[C@@H]1CCN(c2cccnc2)C1 | 18.5% | 
12 | ESCIN, CHEMBL4594473 |  | 3.89%
13 | O=C(O)[C@@H](c1ccc(OCc2ccc3ccccc3n2)cc1)C1CCCC1 | 93.6% | 
14 | CC[C@H](C)[C@H]1O[C@]2(C=C[C@@H]1C)C[C@@H]1C[C@@H](C/C=C(\C)[C@@H](O[C@H]3C[C@H](OC)[C@@H](O[C@H]4C[C@H](OC)[C@@H](O)[C@H](C)O4)[C@H](C)O3)[C@@H](C)/C=C/C=C3\CO[C@@H]4[C@H](O)C(C)=C[C@@H](C(=O)O1)[C@]34O)O2 | -4.72% | 
15 | CCCCCCCCCCCCCCCC(=O)OCCC1CCN(CCCN2c3ccccc3Sc3ccc(S(=O)(=O)N(C)C)cc32)CC1 | 9.91% | 
16 | O=C(/C=C/c1ccc2ccc(C(F)(F)F)cc2n1)c1ccncc1 | 36.8% | 
17 | O/N=C/c1cc[n+](COC[n+]2ccc(/C=N/O)cc2)cc1 | -4.53% | 
18 | NC1=NC(=O)N([C@H]2C[C@H](O)[C@@H](CO)O2)CN1 | 19.8% | 
19 | N[C@H](C(=O)O)[C@@H]1CC(Cl)=NO1 | 2.38% | 
20 | O=C1NC(=O)/C(=C\c2ccc(-c3ccc(F)cc3)o2)S1 | 60.3% | 
21 | CC(CN(C)C)CN1c2ccccc2Sc2ccc(C#N)cc21 (stereo not drawn) | 7.25% | 
22 | Cc1cc(C)c(NC(=O)N(Cc2ccc3c(c2)Cc2ccccc2-3)C2CCCCCC2)c(C)c1 | 0.9% | 
23 | GADOTERIDOL, CHEMBL1200593 |  | -7.04%

Row | Compound | inhibition [1] | inhibition [2]
24 | CN(C)c1ccc(C(=O)NCCCCCCC(=O)NO)cc1 | 102% | 
25 | N#CC[C@@H](C1CCCC1)n1cc(-c2ncnc3[nH]ccc23)cn1 | -2.44% | 
26 | N#Cc1ccc2[nH]c(O)c(-c3ccc(CN4CCOCC4)cn3)c2c1 | 11.3% | 
27 | CCCOC(=O)c1ccccc1 | 8.38% | 
28 | CC(C)Nc1nc2cc(Cl)c(Cl)cc2n1[C@H]1O[C@@H](CO)[C@H](O)[C@@H]1O | 82.2% | 
29 | O=C(Nc1cc(C(F)(F)F)cc(C(F)(F)F)c1)c1cc(Cl)ccc1O | 3.28% | 
30 | Cc1cc(NC(=O)C(c2ccccc2)N2CCCc3ccccc32)no1 (stereo not drawn) | 6.26% | 
31 | CCOC(=O)C(=O)Nc1cccc(OC)c1C(N)=O | 24.8% | 
32 | CN(C)c1cccc(Oc2cnc(Nc3cccc(O)c3)nc2)c1 | 30.8% | 
33 | COc1cc(NC(=O)c2ccccn2)ccc1Cl | 101% | 
34 | Cc1c(CN(C)C(=O)/C=C/c2cnc3c(c2)CCC(=O)N3)oc2ccccc12 | 77.1% | 
35 | CCOCCOc1ccccc1C(N)=O | 5.9% | 
36 | OC[C@H]1O[C@H](O[C@H]2O[C@H](CO)[C@@H](O)[C@H](O)[C@H]2O)[C@H](O)[C@@H](O)[C@@H]1O | -9.27% | 
37 | Cc1cccc(C(=O)O)c1O | 35.8% | 
38 | COc1cc([C@@H]2c3cc4c(cc3[C@@H](O[C@@H]3O[C@@H]5CO[C@@H](C)O[C@H]5[C@H](O)[C@H]3O)[C@H]3COC(=O)[C@H]23)OCO4)cc(OC)c1OP(=O)(O)O | 5.48% | 
39 | O=C(C(c1ccccc1)c1ccccc1)N1CCN(CC(O)COc2cccc3ncccc23)CC1 (stereo not drawn) | 5.51% | 
40 | C#Cc1cncc([C@@H]2CCCN2C)c1 | 18.9% | 
41 | Cc1nc2c(c(=O)[nH]1)CSCC2 | 36% | 
42 | Cc1cc(Nc2ncnc3ccc(-c4ccc(CNCCS(C)(=O)=O)o4)cc23)ccc1Oc1ccn2ncnc2c1 | 2.93% | 
43 | PHENYLMERCURIC ACETATE, CHEMBL1333953 |  | 113%
44 | c1ccc2sc(SNC3CCCCC3)nc2c1 | 80% | 
45 | CC(=O)N[C@H](C=O)[C@@H](O)[C@H](O)[C@H](O)CO | 19.4% | 
46 | Cc1cccc(C)c1NC(=O)CN1CCCCCC1 | 16.5% | 

Row | Compound | inhibition [1] | inhibition [2]
47 | CN1C[C@@H]2CN(c3ccc(-c4ccccc4)nn3)C[C@@H]2C1 | 10.2% | 
48 | O=C(CO)[C@@H](O)[C@@H](O)[C@H](O)CO | 3.04% | 
49 | O=C(O)CCCCCCCCCCCCCCc1ccc(I)cc1 | 21.6% | 
50 | Brc1ccc(NC2C3CC4CC(C3)CC2C4)cc1 (stereo not drawn) | 5.83% | 
51 | COc1cc(-c2ccc(/N=N/c3ccc4c(S(=O)(=O)O)cc(S(=O)(=O)O)c(N)c4c3O)c(OC)c2)ccc1/N=N/c1ccc2c(S(=O)(=O)O)cc(S(=O)(=O)O)c(N)c2c1O | 69.8% | 
52 | CCOc1ccc(S(=O)(=O)O)c2cccnc12 | 102% | 
53 | O=[N+]([O-])c1cc(Cl)ccc1S(=O)(=O)c1ccccc1 | 13.8% | 
54 | Oc1ccc(Cl)cc1 | -5.79% | 
55 | CCCN(CCC)C(=O)Cc1c(-c2ccc(Cl)cc2)nc2ccc(Cl)cn12 | -6.78% | 
56 | CN(C)/N=N/c1ccc(C(=O)O)cc1 | 26.9% | 
57 | O=C(O)CNC(=O)c1ccccc1I | 36.6% | 
58 | CCn1c(=O)n(C2=C(CO)CN(CC3CCCCCCC3)CC2)c2ccccc21 | -8.59% | 
59 | N[C@@H](CSCC(=O)O)C(=O)O | 17.8% | 
60 | VANADATE ION, CHEMBL1163564 |  | 8.48%
61 | CC1(C)S[C@@H]2[C@H](NC(=O)[C@H](NC(=O)N3CCNC3=O)c3ccccc3)C(=O)N2[C@H]1C(=O)O | 13.9% | 
62 | CC(C)(C)C(=O)OCC(=O)[C@H]1CC[C@H]2[C@@H]3CCC4=CC(=O)CC[C@]4(C)[C@H]3CC[C@]12C | 23.8% | 
63 | CC(=O)Oc1ccccc1C(=O)Nc1ncc([N+](=O)[O-])s1 | 103% | 
64 | COC(=O)[C@H](Cc1ccc([N+](=O)[O-])cc1)NC(=O)c1cccc2ccccc12 | 10.5% | 
65 | CCC[S+]([O-])c1ccc2[nH]c(NC(=O)OC)nc2c1 (stereo not drawn) | 18.6% | 
66 | CCCOc1ccc2c(c1)CC[C@@H]1[C@@H]2CC[C@]2(C)[C@@H](OC)CC[C@@H]12 | -9.5% | 
67 | O=C(O)Cc1ccc2c(c1)C(=O)c1ccccc1CO2 | 75% | 
68 | COc1ccc(NS(=O)(=O)c2ccc(/N=N/c3ccc(O)c(C(=O)O)c3)cc2)nn1 | 35.8% | 
